Data taken from the supplement of paper PMC10037445.
“And” between values parts separate entries of the source, which are not always exact repeats. Equal values may be shown once. In all, about 2,900 compounds were measured (“NF-kB SEAP reporter activity, fold change vs agonist alone”: median about 0.99, highest 2% from about 2.6 on). The list comes from a sample in which the highest values are over-represented; it also holds similar structures and randomly drawn compounds.

Tests used:
RAW-Dual [1] = assay: NF-kB SEAP reporter activity, fold change vs agonist alone; cytotoxicity flag (confluency mask): cytotoxic (confluency <70% of control); higher = enhanced NF-kB activity
Procedure, shortened: (§1)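 RAW-Dual macrophages (50,000 cells/well in DMEM, 384-well plates) received 50 nL of library stock by pin tool, then a PRR agonist 1 h later, and were kept at 37 °C, 5% CO2. After 20 hours, supernatant was read for IRF by QuantiLuc luminescence and for NF-κB by QuantiBlue absorbance at 620 nm. Reporter activity is fold change over agonist-alone wells. Cytotoxic wells had IncuCyte confluency below 70% of agonist controls in both mask sets.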

RAW-Dual [2] = assay: NF-kB SEAP reporter activity, fold change vs agonist alone; higher = enhanced NF-kB activity
Procedure, shortened: as §1

RAW-Dual [3] = assay: NF-kB SEAP reporter activity, fold change vs agonist alone; cytotoxicity flag (confluency mask): not cytotoxic; higher = enhanced NF-kB activity
Procedure, shortened: as §1

[4] = agonist: ODN 1826 (TLR9) 0.5 ug/mL
[5] = agonist: Pam2CSK4 (TLR2/6) 0.1 ug/mL
[6] = agonist: Pam3CSK4 (TLR2/1) 0.1 ug/mL
[7] = library stock concentration (final ~1000-fold dilution): 10 mM, cytotoxicity flag (confluency mask): cytotoxic (confluency <70% of control), agonist: MPLA (TLR4) […]
[8] = library stock concentration (final ~1000-fold dilution): 10 mM, cytotoxicity flag (confluency mask): not cytotoxic, agonist: Imiquimod (TLR7) […]
[9] = library stock concentration (final ~1000-fold dilution): 10 mM, cytotoxicity flag (confluency mask): not cytotoxic, agonist: MPLA (TLR4) […]

In the case of `C=CC1CC1(NC(=O)C1CC(Oc2ncc(OC)c3ccc(Cl)cc23)CN1C(=O)C(NC(=O)OC(C)(C)C)C(C)(C)C)C(=O)NS(=O)(=O)C1CC1` (stereo not given) (library stock concentration (final ~1000-fold dilution): 10 mM), the “NF-kB SEAP reporter activity” value (RAW-Dual [1]; agonist: LPS (TLR4) 0.1 ug/mL) is reported as 1.1, the “NF-kB SEAP reporter activity” value (RAW-Dual [1]; [4]) is reported as 0.915 and the “NF-kB SEAP reporter activity” value (RAW-Dual [1]; [5]) is reported as 0.518. For the same compound, the “NF-kB SEAP reporter activity” value (RAW-Dual [1]; [6]) was 0.508.
In the case of `C=CC1CC1(NC(=O)C1CC(Oc2ncc(OC)c3ccc(Cl)cc23)CN1C(=O)C(NC(=O)OC(C)(C)C)C(C)(C)C)C(=O)NS(=O)(=O)C1CC1` (stereo not given), the “NF-kB SEAP reporter activity” value (RAW-Dual [2]; [7]) is reported as 1.06.
`Cc1cc(Nc2cc(N3CCN(C)CC3)nc(/C=C/c3ccccc3)n2)n[nH]1.O=C(O)C(O)C(O)C(=O)O` was tested, and the “NF-kB SEAP reporter activity” value (RAW-Dual [2]; [8]) was 0.89 and the “NF-kB SEAP reporter activity” value (RAW-Dual [2]; [9]) was 0.85.
In the case of `Cc1cc(Nc2cc(N3CCN(C)CC3)nc(/C=C/c3ccccc3)n2)n[nH]1.O=C(O)C(O)C(O)C(=O)O` (library stock concentration (final ~1000-fold dilution): 10 mM), the “NF-kB SEAP reporter activity” value (RAW-Dual [3]; agonist: LPS (TLR4) 0.1 ug/mL) is reported as 0.407, the “NF-kB SEAP reporter activity” value (RAW-Dual [3]; [4]) is reported as 0.191 and the “NF-kB SEAP reporter activity” value (RAW-Dual [3]; [5]) is reported as 0.297. The “NF-kB SEAP reporter activity” value (RAW-Dual [3]; [6]) was 0.279.
In the case of `CNC(C)C(=O)NC(C(=O)N1CCCC1c1nc(C(=O)c2ccc(F)cc2)cs1)C1CCCCC1` (stereo not given), the “NF-kB SEAP reporter activity” value (RAW-Dual [2]; library stock concentration (final ~1000-fold dilution): 10 mM, cytotoxicity flag (confluency mask): cytotoxic (confluency <70% of control), agonist: Imiquimod (TLR7) […]) is reported as 1.16 and the “NF-kB SEAP reporter activity” value (RAW-Dual [2]; [7]) is reported as 0.714.
`CNC(C)C(=O)NC(C(=O)N1CCCC1c1nc(C(=O)c2ccc(F)cc2)cs1)C1CCCCC1` (stereo not given) (library stock concentration (final ~1000-fold dilution): 10 mM) was tested, and the “NF-kB SEAP reporter activity” value (RAW-Dual [1]; agonist: LPS (TLR4) 0.1 ug/mL) was 0.436, the “NF-kB SEAP reporter activity” value (RAW-Dual [1]; [4]) was 0.764 and the “NF-kB SEAP reporter activity” value (RAW-Dual [1]; [5]) was 0.902. The “NF-kB SEAP reporter activity” value (RAW-Dual [1]; [6]) was 0.517.
With `O=c1cc(-c2ccc(O)cc2)oc2cccc(O)c12` (library stock concentration (final ~1000-fold dilution): 10 mM) the “NF-kB SEAP reporter activity” value (RAW-Dual [3]; agonist: LPS (TLR4) 0.1 ug/mL) was 1.55, the “NF-kB SEAP reporter activity” value (RAW-Dual [3]; [4]) was 1.15 and the “NF-kB SEAP reporter activity” value (RAW-Dual [3]; [5]) was 1.09. The “NF-kB SEAP reporter activity” value (RAW-Dual [3]; [6]) was 1.82.
With `O=c1cc(-c2ccc(O)cc2)oc2cccc(O)c12` the “NF-kB SEAP reporter activity” value (RAW-Dual [2]; [8]) was 1.07 and the “NF-kB SEAP reporter activity” value (RAW-Dual [2]; [9]) was 1.37.
For `O=C(O)CSc1cc(NS(=O)(=O)c2ccc(Br)cc2)c2ccccc2c1O` (library stock concentration (final ~1000-fold dilution): 10 mM), the “NF-kB SEAP reporter activity” value (RAW-Dual [3]; agonist: LPS (TLR4) 0.1 ug/mL) was 3.16, the “NF-kB SEAP reporter activity” value (RAW-Dual [3]; [4]) was 1.31 and the “NF-kB SEAP reporter activity” value (RAW-Dual [3]; [5]) was 1.24. For the same compound, the “NF-kB SEAP reporter activity” value (RAW-Dual [3]; [6]) was 2.31.
With `CC(C)(C)C(=O)Oc1ccc(S(=O)(=O)Nc2ccccc2C(=O)NCC(=O)O)cc1` (library stock concentration (final ~1000-fold dilution): 10 mM) the “NF-kB SEAP reporter activity” value (RAW-Dual [3]; agonist: LPS (TLR4) 0.1 ug/mL) was 1.36 and 1.08, the “NF-kB SEAP reporter activity” value (RAW-Dual [3]; [4]) was 0.906 and 0.939 and the “NF-kB SEAP reporter activity” value (RAW-Dual [3]; [5]) was 1.39 and 1. The “NF-kB SEAP reporter activity” value (RAW-Dual [3]; [6]) was 0.652 and 1.02.
`O=C(O)CSc1nnc(Br)n1-c1ccc(C2CC2)c2ccccc12` was tested, and the “NF-kB SEAP reporter activity” value (RAW-Dual [2]; [9]) was 0.983.
With `O=C(O)CSc1cc(NS(=O)(=O)c2ccc(Br)cc2)c2ccccc2c1O` the “NF-kB SEAP reporter activity” value (RAW-Dual [2]; [8]) was 1.12 and the “NF-kB SEAP reporter activity” value (RAW-Dual [2]; [9]) was 2.21.
With `O=C(O)CSc1nnc(Br)n1-c1ccc(C2CC2)c2ccccc12` (library stock concentration (final ~1000-fold dilution): 10 mM) the “NF-kB SEAP reporter activity” value (RAW-Dual [3]; agonist: LPS (TLR4) 0.1 ug/mL) was 1.32, the “NF-kB SEAP reporter activity” value (RAW-Dual [3]; [4]) was 1.01 and the “NF-kB SEAP reporter activity” value (RAW-Dual [3]; [5]) was 1.24. For the same compound, the “NF-kB SEAP reporter activity” value (RAW-Dual [3]; [6]) was 1.18.
In the case of `CC(C)(C)C(=O)Oc1ccc(S(=O)(=O)Nc2ccccc2C(=O)NCC(=O)O)cc1`, the “NF-kB SEAP reporter activity” value (RAW-Dual [2]; [8]) is reported as 0.966.
In the case of `CSCCNc1nc(SCCC(F)(F)F)nc2c1ncn2C1OC(COP(=O)(O)OP(=O)(O)C(Cl)(Cl)P(=O)(O)O)C(O)C1O` (stereo not given) (library stock concentration (final ~1000-fold dilution): 10 mM water), the “NF-kB SEAP reporter activity” value (RAW-Dual [3]; agonist: LPS (TLR4) 0.1 ug/mL) is reported as 1.15, the “NF-kB SEAP reporter activity” value (RAW-Dual [3]; [4]) is reported as 1.26 and the “NF-kB SEAP reporter activity” value (RAW-Dual [3]; [5]) is reported as 1.18. For the same compound, the “NF-kB SEAP reporter activity” value (RAW-Dual [3]; [6]) was 0.935.
With `CSCCNc1nc(SCCC(F)(F)F)nc2c1ncn2C1OC(COP(=O)(O)OP(=O)(O)C(Cl)(Cl)P(=O)(O)O)C(O)C1O` (stereo not given) the “NF-kB SEAP reporter activity” value (RAW-Dual [2]; library stock concentration (final ~1000-fold dilution): 10 mM water, cytotoxicity flag (confluency mask): not cytotoxic, agonist: Imiquimod (TLR7) […]) was 0.972 and the “NF-kB SEAP reporter activity” value (RAW-Dual [2]; library stock concentration (final ~1000-fold dilution): 10 mM water, cytotoxicity flag (confluency mask): not cytotoxic, agonist: MPLA (TLR4) […]) was 1.04.
